From PubChem BioAssay AID1159580 (chemical genetic matrix, 2015)
About 2,000 (36%) of roughly 5,500 compounds were called active. Another 18% or so got no clear call; they are omitted. Cut-off read from the data, not from the text of the source: active = normalized growth mostly below about 0.91 (no sharp cut-off); inconclusive = no clear call, values can overlap the other calls; inactive = mostly above about 0.92. The list shows a part of the results.

Assay: chemical genetic growth profiling, strain panel (AID 1159580);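 note: tested at 20 µM; growth read once vehicle control cultures reached saturation at 30 °C; 1 = growth at the plate median or of vehicle wells; lower values mean less growth of the strain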
Conditions: growth OD

Measured: normalized growth

Cc1cc(/C=C/c2ccc3cc(N(C)C)ccc3[n+]2C)c(C)n1-c1ccccc1
active: S. cerevisiae deletion strains, locus YKL160W, strain elf1, hits give low values 0.829 | S. cerevisiae deletion strains, locus YKL190W, strain CNB1, hits give low values 0.692 | S. cerevisiae deletion strains, locus YLL026W, hits give low values 0.926 | S. cerevisiae deletion strains, locus YLR027C, strain aat2, hits give low values 0.909 | S. cerevisiae deletion strains, locus YLR058C, strain SHM2, hits give low values 0.887 | S. cerevisiae deletion strains, locus YLR221C, strain rsa3, hits give low values 0.905 | S. cerevisiae deletion strains, locus YLR262C, strain YPT6 (second series), hits give low values 0.717 | S. cerevisiae deletion strains, locus YLR320W, strain mms22, hits give low values 0.797 | S. cerevisiae deletion strains, locus YLR342W, strain FKS1 (second series), hits give low values 0.774 | S. cerevisiae deletion strains, locus YLR342W, strain FKS1, hits give low values 0.832 | S. cerevisiae deletion strains, locus YLR418C, strain cdc73, hits give low values 0.385 | S. cerevisiae deletion strains, locus YML016C, strain PPZ1, hits give low values 0.906 | S. cerevisiae deletion strains, locus YMR058W, strain fet3, hits give low values 0.863 | S. cerevisiae deletion strains, locus YMR125W, strain sto1, hits give low values 0.819 | S. cerevisiae deletion strains, locus YMR129W, hits give low values 0.874 | S. cerevisiae deletion strains, locus YMR307W, strain GAS1, hits give low values 0.583 | S. cerevisiae deletion strains, locus YNL067W, strain RPL9B, hits give low values 0.842 | S. cerevisiae deletion strains, locus YNL071W, strain lat1, hits give low values 0.762 | S. cerevisiae deletion strains, locus YNL128W, strain TEP1, hits give low values 0.202 | S. cerevisiae deletion strains, locus YNL153C, strain GIM3, hits give low values 0.709 | S. cerevisiae deletion strains, locus YNL209W, strain ssb2, hits give low values 0.848 | S. cerevisiae deletion strains, locus YNL233W, strain BNI4, hits give low values 0.749 | S. cerevisiae deletion strains, locus YNL248C, strain rpa49, hits give low values 0.714 | S. cerevisiae deletion strains, locus YNL307C, strain MCK1, hits give low values 0.863 | S. cerevisiae deletion strains, locus YNL322C, strain KRE1, hits give low values 0.686 | S. cerevisiae deletion strains, locus YNR052C, strain pop2, hits give low values 0.731 | S. cerevisiae deletion strains, locus YOL006C, strain TOP1, hits give low values 0.382 | S. cerevisiae deletion strains, locus YOR070C, strain gyp1, hits give low values 0.91 | S. cerevisiae deletion strains, locus YOR080W, strain dia2, hits give low values 0.892 | S. cerevisiae deletion strains, locus YOR083W, strain WHI5, hits give low values 0.804 | S. cerevisiae deletion strains, locus YOR106W, strain vam3, hits give low values 0.754 | S. cerevisiae deletion strains, locus YOR265W, strain rbl2, hits give low values 0.92 | S. cerevisiae deletion strains, locus YOR270C, strain vph1, hits give low values 0.728 | S. cerevisiae deletion strains, locus YPL051W, strain arl3, hits give low values 0.914 | S. cerevisiae deletion strains, locus YPL106C, strain sse1, hits give low values 0.468 | S. cerevisiae deletion strains, strain wtn01, hits give low values 0.775 | S. cerevisiae strains, strain wild type, hits give low values 0.484
inactive: S. cerevisiae deletion strains, locus YJR066W, strain TOR1, hits give low values 0.948 | S. cerevisiae deletion strains, locus YKL068W, hits give low values 1.03 | S. cerevisiae deletion strains, locus YKL085W, strain MDH1 (second series), hits give low values 1.03 | S. cerevisiae deletion strains, locus YKL085W, strain MDH1, hits give low values 1.03 | S. cerevisiae deletion strains, locus YKR001C, strain vps1, hits give low values 0.987 | S. cerevisiae deletion strains, locus YKR026C, strain gcn3, hits give low values 1.01 | S. cerevisiae deletion strains, locus YKR091W, strain srl3, hits give low values 1.02 | S. cerevisiae deletion strains, locus YLL001W, strain dnm1, hits give low values 0.934 | S. cerevisiae deletion strains, locus YLL041C, strain sdh2, hits give low values 1.03 | S. cerevisiae deletion strains, locus YLR039C, strain RIC1, hits give low values 0.703 | S. cerevisiae deletion strains, locus YLR102C, strain apc9, hits give low values 1.01 | S. cerevisiae deletion strains, locus YLR113W, strain HOG1, hits give low values 1.02 | S. cerevisiae deletion strains, locus YLR258W, strain gsy2, hits give low values 0.986 | S. cerevisiae deletion strains, locus YLR262C, strain YPT6, hits give low values 0.776 | S. cerevisiae deletion strains, locus YLR268W, strain sec22, hits give low values 0.919 | S. cerevisiae deletion strains, locus YLR330W, strain CHS5, hits give low values 1 | S. cerevisiae deletion strains, locus YLR357W, strain rsc2, hits give low values 1.09 | S. cerevisiae deletion strains, locus YLR370C, strain arc18, hits give low values 0.986 | S. cerevisiae deletion strains, locus YLR371W, strain rom2, hits give low values 1.02 | S. cerevisiae deletion strains, locus YLR384C, strain iki3, hits give low values 1 | S. cerevisiae deletion strains, locus YML032C, strain rad52, hits give low values 0.947 | S. cerevisiae deletion strains, locus YML120C, strain ndi1, hits give low values 0.93 | S. cerevisiae deletion strains, locus YML124C, strain tub3, hits give low values 1.02 | S. cerevisiae deletion strains, locus YMR078C, strain ctf18, hits give low values 1.02 | S. cerevisiae deletion strains, locus YMR205C, strain PFK2, hits give low values 1.04 | S. cerevisiae deletion strains, locus YMR223W, strain ubp8, hits give low values 0.949 | S. cerevisiae deletion strains, locus YMR231W, strain pep5, hits give low values 1.01 | S. cerevisiae deletion strains, locus YNL183C, strain NPR1, hits give low values 0.962 | S. cerevisiae deletion strains, locus YNL250W, strain rad50, hits give low values 1.02 | S. cerevisiae deletion strains, locus YNL271C, strain bni1, hits give low values 1.02 | S. cerevisiae deletion strains, locus YNL298W, strain CLA4, hits give low values 1.01 | S. cerevisiae deletion strains, locus YNL322C, strain KRE1 (second series), hits give low values 1.01 | S. cerevisiae deletion strains, locus YNR049C, strain mso1, hits give low values 1.01 | S. cerevisiae deletion strains, locus YOL012C, strain htz1 0.461 | S. cerevisiae deletion strains, locus YOL147C, strain pex11, hits give low values 0.999 | S. cerevisiae deletion strains, locus YOR001W, strain rrp6, hits give low values 0.954 | S. cerevisiae deletion strains, locus YOR061W, strain CKA2, hits give low values 0.909 | S. cerevisiae deletion strains, locus YOR069W, strain VPS5, hits give low values 0.995 | S. cerevisiae deletion strains, locus YOR136W, strain idh2, hits give low values 0.997 | S. cerevisiae deletion strains, locus YOR144C, strain elg1, hits give low values 1 | S. cerevisiae deletion strains, locus YOR184W, strain ser1, hits give low values 0.928 | S. cerevisiae deletion strains, locus YOR231W, strain MKK1, hits give low values 1.01 | S. cerevisiae deletion strains, locus YOR290C, strain snf2, hits give low values 0.947 | S. cerevisiae deletion strains, locus YOR316C, strain cot1, hits give low values 1.01 | S. cerevisiae deletion strains, locus YPL078C, strain atp4, hits give low values 0.96 | S. cerevisiae deletion strains, locus YPL240C, strain hsp82, hits give low values 1.01 | S. cerevisiae deletion strains, locus YPL256C, strain CLN2, hits give low values 1.02 | S. cerevisiae deletion strains, locus YPR119W, strain clb2, hits give low values 1.01 | S. cerevisiae deletion strains, locus YPR141C, strain kar3, hits give low values 1.04 | S. cerevisiae deletion strains, locus YPR163C, strain tif3, hits give low values 1.01 | S. cerevisiae deletion strains, locus YPR167C, strain met16, hits give low values 0.989
